GLS inh: glutaminase GLS (human) inhibition | GLS enzymatic activity, qHTS titration | Potency, µM (highest dose often 45.5 µM), for inactives: at the top dose activity change, negative = inhibition, usual class: inhibitors | actives 0.21% (n = 410,000) | O94925
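Compounds were pin-transferred onto hKGA, after which L-glutamine (1 mM solution) and a detection mix of glutamate oxidase, HRP and Amplex Red were added. Initial and 30 min RT fluorescence reads were collected.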
RECQ1 inh: blocks DNA unwinding by human RECQ1. actives 0.54% (n = 240,000). P46063. Potency, µM (titrated, usually from 57.3 µM), without a hit: top-dose activity, negative = inhibition, actives largely listed as inhibitors. RECQ1 DNA unwinding, red fluorescence kinetic read;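 also: plate controls were vehicle for no effect and no enzyme for full effect; nearly all actives have a fitted effect of over 30% in size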
Target sequence (P46063 whole entry, looked up): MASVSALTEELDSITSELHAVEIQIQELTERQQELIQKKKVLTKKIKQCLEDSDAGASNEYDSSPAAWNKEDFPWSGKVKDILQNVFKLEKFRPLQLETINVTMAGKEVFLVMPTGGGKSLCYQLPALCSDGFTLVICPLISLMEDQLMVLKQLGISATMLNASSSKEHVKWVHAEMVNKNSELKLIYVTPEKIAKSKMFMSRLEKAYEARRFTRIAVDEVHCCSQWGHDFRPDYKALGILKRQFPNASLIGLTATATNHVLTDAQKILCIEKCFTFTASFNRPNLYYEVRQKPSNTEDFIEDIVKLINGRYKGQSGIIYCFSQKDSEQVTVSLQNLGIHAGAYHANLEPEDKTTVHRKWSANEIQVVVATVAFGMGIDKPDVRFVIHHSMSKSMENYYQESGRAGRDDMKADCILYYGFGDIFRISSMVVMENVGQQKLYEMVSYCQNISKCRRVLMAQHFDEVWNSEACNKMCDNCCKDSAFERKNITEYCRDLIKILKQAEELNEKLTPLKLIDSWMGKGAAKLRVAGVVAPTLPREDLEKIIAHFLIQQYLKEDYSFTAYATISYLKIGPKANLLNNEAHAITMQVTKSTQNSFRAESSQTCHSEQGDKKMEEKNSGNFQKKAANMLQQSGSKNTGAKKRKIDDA
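RECQ1T1 50 nM; forked duplex (20 bp + 30-nt ss tails) 200 nM, ATP 2 mM final; pH 8.0, 2 mM MgCl2, 2.5 ug/ml poly(dI-dC); 15 min compound preincubation; discontinuous kinetic read over 2 h at RT.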
TDP1 block: inhibitors of human tyrosyl-DNA phosphodiesterase TDP1 | actives 0.28% (n = 350,000) | Q9NUW8 | recombinant TDP1, AlphaScreen DNA substrate cleavage | Potency, µM (series often up to 130 µM), for the others: at the top dose activity change, negative = inhibition, usual class: inhibitors | AID 485290; also: nearly all actives have a fitted effect of over 40% in size
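Recombinant E. coli-expressed Tdp1 (1 nM) preincubated with compound 15 min at RT, then 5'-biotin/3'-phosphotyrosine-FITC DNA substrate (15 nM) added for 5 min. AlphaScreen beads (10 ug/ml) added, 10 min RT; tyrosine-FITC cleavage read as signal loss.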
PGK inhibitor: T. brucei PGK inhibition. AID 602233. PGK/GAPDH coupled, Kinase-Glo luminescence, 60 min. P07378. Potency, µM (top dose mostly 57.5 µM), for the others: at the highest dose activity change, negative = inhibition, actives largely listed as inhibitors. actives 0.043% (n = 380,000); also: nearly all actives have a fitted effect of over 60% in size
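Luminescent ATP detection (Kinase-Glo Plus) follows a 60-minute room-temperature incubation, with wells lacking PGK as controls. Buffer: 100 mM TEA (pH 7.6), 5 mM MgCl2, 0.01% Tween-20. Coupling enzyme GAPDH (100 nM final) supplies unstable 1,3-BPG in-well.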
APEX1 inh: blocks human APE1 abasic DNA cleavage; actives 0.35% (n = 350,000); recombinant APE1, TAMRA/BHQ-2 abasic DNA cleavage fluorescence; Potency, µM (titrated, usually from 65.8 µM), for inactives: at the top dose activity change, negative = inhibition, usual class: inhibitors;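 also: plate controls were vehicle for no effect and reference inhibitor for full effect; nearly all actives have a fitted effect of over 55% in size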
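Readout is kinetic fluorescence (ex 525, em 598 nm) from cleavage of 50 nM TAMRA/BHQ-2 THF abasic duplex by 0.75 nM APE1, compound added 15 min beforehand at RT.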
BLM helicase inh: Bloom syndrome helicase (human) inhibition | actives 0.2% (n = 350,000) | AID 2528 | recombinant BLM DNA unwinding, fluorescence dequenching | P54132 | Potency, µM (doses to about 56.1 µM), inactives show at the highest dose activity change, negative = inhibition, hits mostly inhibitors;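 also: plate controls were vehicle for no effect and no enzyme for full effect; nearly all actives have a fitted effect of over 35% in size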
Active calls of the source: *; i = inactive; ? = inconclusive; / = no result shown; [ ] = dose if it differs, or a comment. The list is not random: actives were taken first. Their share in the collection is about 0.85%. Calls follow the shape of the dose curve; as a rule, active = well fitted curve in the direction sought with a large enough effect; inconclusive = small, poorly fitted or top-dose-only effect, or another doubt; inactive = no such curve, though single readings can be large; an effect the other way counts as inactive or inconclusive. Unless noted, % is scaled to controls: 0 for no effect and ±100 for the full control effect; potency is read from the fitted curve at half-maximal effect.

SMILES	GLS inh	RECQ1 inh	TDP1 block	PGK inhibitor	APEX1 inh	BLM helicase inh
Clc1ccc(Sc2cc(Cl)c(Cl)cc2Cl)cc1	/	-9%	12%	/	1%	0%
S=c1[nH]nc(COc2ccccc2)n1/N=C/C=C/c1ccco1	?	32µM*	/	-7%	?	-24%
COc1ccc(C2Nc3ccccc3C(=O)N2Cc2cccc3ccccc23)cc1COc1ccc(NC(C)=O)cc1 (configuration not stated)	/	/	2%	/	/	/
O=C(O)c1cc(-c2ccc(/C=c3\sc4nc5ccc(Br)cc5n4c3=O)o2)ccc1Cl	/	/	/	/	2.7µM*	-27%
COc1cc(OC)cc(-c2nnc3n2N=C(c2ccccc2OC)CS3)c1	/	9%	17%	/	?	3%
Cc1nc(-c2ccc(S(=O)(=O)Nc3ccc(C)c(C)c3)s2)cs1	/	/	1%	/	/	/
Cc1ccc(CN2CC(C(=O)N3CCN(c4ccccc4O)CC3)CC2=O)cc1 (configuration not stated)	7.1µM*	/	-1%[0.505 µM]	4%	4%	/
COc1ccc(-c2cc(C(=O)NCc3ccco3)c3ccccc3n2)cc1	-3%	/	/	3%	-2%	-2%
COc1cccc(NC(=O)CN2C(=O)NC(C)(c3ccc(C)cc3)C2=O)c1 (configuration not stated)	9%	/	40µM*	14%	31%	3%
Cc1ccc(C(=O)NCC(=O)OC(C(=O)Nc2cc(C(F)(F)F)ccc2Cl)c2ccccc2)cc1 (configuration not stated)	/	/	-1%	/	/	/
CC1=C(C(=O)OC(C)C)C(c2ccc(Cl)cc2)n2c(s/c(=C\c3ccc(OCC(=O)O)cc3)c2=O)=N1 (configuration not stated)	11µM*	/	/	?	6.7µM*	-22%
COc1ccccc1Cn1c(=S)[nH]c2cc(C(=O)NCCN(C)C)ccc2c1=O	10µM*	/	/	7%	19%	-3%
CC(=O)CC/C=C(\C)CC/C=C(/C)CC/C=C(\C)CCC=C(C)C	0%	/	/	/	/	/
Cc1ccc(-c2ccc(/C=C3/NC(=O)NC3=O)o2)cc1[N+](=O)[O-]	5%	28µM*	0%	6%	-5%	-21%
O=C(O)c1cc(O)c2c(c1)[C@H]([C@H]1c3cc(C(=O)O)cc(O)c3C(=O)c3c(O[C@@H]4O[C@H](CO)[C@@H](O)[C@H](O)[C@H]4O)cccc31)c1cccc(OC3O[C@H](CO)[C@@H](O)[C@H](O)[C@H]3O)c1C2=O (some centres not stated)	?	/	/	?	0.067µM*	/
N#Cc1c(-c2ccc([N+](=O)[O-])cc2)no[n+]1[O-]	/	/	/	/	7%	/
Cc1ccccc1-c1cncnc1N(C)Cc1ccco1	/	-15%	22µM*	/	-12%	-4%
O=C(O)C(S)[C@@H](S)C(=O)O (some centres not stated)	/	i	/	/	14µM*	4%
COc1ccc(/C=N/NC(=O)c2ccc(COCC(F)(F)C(F)F)cc2)cc1	11%	i	3%	-9%	-4%	-4%
O=C(NCCc1ccc(Cl)cc1)c1ccc(Cn2c(=O)[nH]c3ccccc3c2=O)cc1	-4%	/	28µM*	0%	0%	-29%
O=C(N/N=C/c1ccc2c(c1)OCO2)c1ccc(COCC(F)(F)C(F)F)cc1	3%	/	56µM*	-11%	-11%	-10%
O=c1c2cc(C(F)(F)F)ccc2sn1-c1ccccc1	11µM*	/	/	-9%	/	/
COc1ccc(NC(=O)CN(C)C(=O)c2cccc(-n3cccc3)c2)cc1	?	/	2.5µM*	?	2.4µM*	/
C/C(=N\Nc1ccc(Cl)c(C(=O)O)c1)c1cccc2ccccc12	11µM*	/	-4%	-21%	-1%	0%
CC[C@@H](CO)NCCN[C@@H](CC)CO	/	/	/	/	12%[21 µM]	/
CC(C)(C)n1ncc2c(=O)n(Cc3cccc(F)c3)cnc21	/	/	/	/	1%	/
Cc1cc2c(s1)c1cnn(Cc3ccc(C)c(F)c3F)c(=O)c1n2C	/	/	-14%	/	/	/
